# Compound activity from PubChem BioAssay.
# Sampled rows, rich in hits. Any-hit rate of the full collection: about 10%.
# HP1b chromo inh: inhibitors of HP1-beta chromodomain binding to methylated histone tails; P83916; AlphaScreen HP1-beta / biotin-H3K9me3 peptide binding; Potency, µM (doses to about 114 µM), usual class: inhibitors; 390,000 compounds, 0.56% hits; also: nearly all actives have a fitted effect of over 70% in size
#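 Compound inhibition of the preformed complex between 50 nM HP1-beta and 50 nM biotinylated H3K9me3 peptide was read by AlphaScreen. Buffer was PBS pH 7.4 with 0.01% Tween-20. Incubations ran 30 min at room temperature, with 10 ug/mL donor/acceptor beads.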
# BAZ2B inh: blocks human BAZ2B. AlphaScreen BAZ2B-H3K14Ac peptide displacement. Potency, µM (doses to about 114 µM), usual class: inhibitors. 360,000 compounds, 4.4% hits. AID 504333; also: nearly all actives have a fitted effect of over 60% in size
# Target sequence (Q9UIF8 whole entry, looked up): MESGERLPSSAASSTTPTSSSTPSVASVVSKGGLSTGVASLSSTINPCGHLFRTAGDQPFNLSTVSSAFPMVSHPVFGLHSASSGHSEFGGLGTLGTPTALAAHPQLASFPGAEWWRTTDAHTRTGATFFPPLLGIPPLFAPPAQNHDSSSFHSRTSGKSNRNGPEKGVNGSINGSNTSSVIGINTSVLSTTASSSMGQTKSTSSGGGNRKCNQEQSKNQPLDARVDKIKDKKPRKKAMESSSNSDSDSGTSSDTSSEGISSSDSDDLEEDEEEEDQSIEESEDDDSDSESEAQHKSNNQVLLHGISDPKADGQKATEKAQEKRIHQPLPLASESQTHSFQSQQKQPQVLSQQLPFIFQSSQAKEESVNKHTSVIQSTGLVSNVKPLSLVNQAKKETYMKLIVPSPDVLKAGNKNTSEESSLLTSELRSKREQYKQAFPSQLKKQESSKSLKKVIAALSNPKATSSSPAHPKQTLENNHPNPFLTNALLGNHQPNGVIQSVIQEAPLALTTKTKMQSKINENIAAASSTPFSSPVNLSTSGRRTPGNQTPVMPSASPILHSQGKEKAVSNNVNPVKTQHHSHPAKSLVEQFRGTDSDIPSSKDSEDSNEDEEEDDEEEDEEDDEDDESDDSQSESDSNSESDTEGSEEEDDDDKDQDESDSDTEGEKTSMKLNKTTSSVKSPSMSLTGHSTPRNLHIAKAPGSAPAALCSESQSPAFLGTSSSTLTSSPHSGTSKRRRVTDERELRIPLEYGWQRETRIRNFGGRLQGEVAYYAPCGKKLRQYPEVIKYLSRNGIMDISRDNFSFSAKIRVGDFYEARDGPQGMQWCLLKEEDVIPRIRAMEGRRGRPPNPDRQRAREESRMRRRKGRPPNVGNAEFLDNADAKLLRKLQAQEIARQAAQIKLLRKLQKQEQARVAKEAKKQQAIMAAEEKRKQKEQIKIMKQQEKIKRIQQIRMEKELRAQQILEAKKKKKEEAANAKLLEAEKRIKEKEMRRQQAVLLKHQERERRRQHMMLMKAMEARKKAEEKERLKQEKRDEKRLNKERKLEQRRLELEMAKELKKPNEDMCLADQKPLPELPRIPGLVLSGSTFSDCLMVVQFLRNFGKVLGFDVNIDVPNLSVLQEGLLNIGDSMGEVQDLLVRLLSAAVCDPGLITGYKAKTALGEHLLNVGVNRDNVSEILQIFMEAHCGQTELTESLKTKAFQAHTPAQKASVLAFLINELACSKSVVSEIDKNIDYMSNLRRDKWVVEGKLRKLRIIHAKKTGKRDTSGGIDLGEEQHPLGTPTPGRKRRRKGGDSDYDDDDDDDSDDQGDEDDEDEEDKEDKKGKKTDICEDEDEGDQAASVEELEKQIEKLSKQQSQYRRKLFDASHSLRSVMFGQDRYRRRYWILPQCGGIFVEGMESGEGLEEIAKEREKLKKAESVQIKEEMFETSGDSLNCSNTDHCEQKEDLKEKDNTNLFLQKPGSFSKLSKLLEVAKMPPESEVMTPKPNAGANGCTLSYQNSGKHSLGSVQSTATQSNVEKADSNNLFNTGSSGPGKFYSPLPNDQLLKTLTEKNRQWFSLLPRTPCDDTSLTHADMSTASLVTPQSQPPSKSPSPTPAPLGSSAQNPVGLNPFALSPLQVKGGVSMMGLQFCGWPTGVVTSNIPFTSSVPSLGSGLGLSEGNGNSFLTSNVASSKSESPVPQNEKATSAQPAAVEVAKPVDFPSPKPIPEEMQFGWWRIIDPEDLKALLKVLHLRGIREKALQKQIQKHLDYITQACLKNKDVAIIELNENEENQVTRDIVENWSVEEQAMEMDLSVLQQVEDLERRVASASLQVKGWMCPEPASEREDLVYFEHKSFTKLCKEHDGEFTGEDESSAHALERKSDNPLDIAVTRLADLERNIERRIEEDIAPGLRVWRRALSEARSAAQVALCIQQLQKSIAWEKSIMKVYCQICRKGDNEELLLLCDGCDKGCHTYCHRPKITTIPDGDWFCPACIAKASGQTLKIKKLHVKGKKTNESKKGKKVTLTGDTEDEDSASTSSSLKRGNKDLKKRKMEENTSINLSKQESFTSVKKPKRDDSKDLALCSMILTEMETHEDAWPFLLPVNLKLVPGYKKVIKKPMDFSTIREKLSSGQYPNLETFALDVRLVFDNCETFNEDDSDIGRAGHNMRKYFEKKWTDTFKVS
#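 Protein-peptide AlphaScreen: BAZ2B 50 nM, b-H3K14Ac 50 nM, 1x PBS pH 7.4 + 0.01% Tween-20. Preincubation 30 min RT; cpd 30 min RT (top 110 uM); beads 20 min RT, light-protected.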
# CtBP-E1A blk: CtBP/E1A binding inhibition; AlphaScreen GST-E1A/His-CtBP binding, 1536-well; stronger effect = lower value; activity change, % (test concentration not listed); 340,000 compounds, 0.49% hits; AID 651724; in the data active = activity change below about -65%; inconclusive = mostly about -30% to -63%
#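 Protein mix (5X: 125 nM each GST-E1A, His-CtBP) was incubated with pinned compound 2 h at 37 deg C in dark, in 50 mM Tris pH 8.0 buffer with 300 mM NaCl. Glutathione donor and nickel acceptor beads followed; AlphaScreen signal read after 1 h.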
# JMJD2A Tudor inh: inhibitors of human JMJD2A Tudor domain. O75164. AlphaScreen JMJD2A-Tudor / H3K4me3 peptide binding. Potency, µM (series often up to 114 µM), hits mostly inhibitors. 390,000 compounds, 4.4% hits; also: nearly all actives have a fitted effect of over 50% in size
# Six1-Eya2 blk: Six1/Eya2 interaction inhibition; 360,000 compounds, 0.56% hits; AlphaScreen GST-Six1/His-Eya2 binding, biochemical; stronger effect = lower value; activity change, % (no concentration beside the values); in the data active = activity change below about -65%; inconclusive = mostly about -30% to -63%
#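 AlphaScreen luminescence read after one hour at 37 °C in darkness. Pin-transferred compounds met GST-Six1 and His-Eya2 protein (5X stock 250 nM/500 nM) plus glutathione donor and Ni-chelate acceptor beads (5X, 50 ug/mL).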
# G9a block: blocks human histone lysine methyltransferase G9a; Q96KQ7; G9a H3K9 monomethylation, AlphaScreen, 2 h; Potency, µM (top dose mostly 102 µM), actives largely listed as inhibitors; 350,000 compounds, 8.8% hits; AID 504332; also: nearly all actives have a fitted effect of over 75% in size
#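 AlphaScreen detection with an anti-monomethyl H3K9 antibody quantified product after a 2 h room-temperature reaction containing 500 nM biotinylated H3K9 peptide, 20 µM SAM and 20 nM enzyme, which had been preincubated 15 min with compound.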
# A number is an active result; – = inactive; ? = inconclusive; · = no result given; ! = a repeat was not active; [ ] = another dose, or the depositor's remark. Unless noted, calls follow the shape of the dose curve; as a rule, active = well fitted inhibition curve with a large enough effect; inconclusive = small, poorly fitted or top-dose-only effect; inactive = no such curve, though single readings can be large or run the other way.
SMILES,HP1b chromo inh,BAZ2B inh,CtBP-E1A blk,JMJD2A Tudor inh,Six1-Eya2 blk,G9a block
COc1ccc(C(=O)Nc2ccc(-c3n[nH]c(=S)o3)cc2)cc1,–,?,–,?,–,1.78µM
NC(=S)NN=C1c2cc(Cl)ccc2-c2c1cc(Cl)cc2[N+](=O)[O-],–,·,–,?,–,·
CN(C)S(=O)(=O)N1CCC(Oc2ccc(C(=O)N3CCCCCC3)cc2)CC1,·,·,–,·,–,·
CCc1ccc(CNC(=O)c2ccc3nc(C(C)C)oc3c2)cc1,–,–,·,–,·,–
COc1cc(C2Nc3c(F)cccc3C3C=CCC32)cc(Br)c1OC (centres undefined),–,?,–,–,–,·
COc1cccc(/C=C/C(=O)OCC(=O)c2c[nH]c3ccccc23)c1,–,–,-78.5,–,–,–
Oc1ccc(CN2CCCCC2)c2cccnc12,–,3.16µM,-90.4,8.91µM,-91.2,?
O=C(NCC(c1ccco1)N1CCN(c2ccc(F)cc2)CC1)C(=O)NC1CCCCC1 (centres undefined),–,–,–,–,–,–
COc1ccccc1/C=C/C=N/n1c(-c2ccc(Cl)cc2)n[nH]c1=S,?,?,–,89µM,–,·
C#CCOCCOCCOCCNc1nc(N2CCN(C(=O)[C@H]([C@@H](C)CC)n3cc([C@@H](N)CO)nn3)CC2)nc(N2CCN(C(=O)[C@H]([C@@H](C)CC)n3cc([C@@H](N)CC(C)C)nn3)CC2)n1,–,50.1µM,–,50.1µM,–,–[12.7 µM]
COc1ccc(OC)c(C=NN=Cc2cc(OC)ccc2OC)c1,·,·,–,·,–,·
Cc1cc2ccccn2c1C(=S)NC(=O)c1ccccc1,?,14µM,?,50µM,?,?
Cc1ccc(-c2c(C)n([O-])c3c([n+]2=O)CCCC3)cc1,–,–,–,56µM,–,–
C#CCOCCOCCOCCNc1nc(N2CCN(C(=O)[C@H](Cc3ccc(O)cc3)n3cc([C@@H](N)C(C)CC)nn3)CC2)nc(N2CCN(C(=O)[C@H](Cc3cc4ccccc4[nH]3)n3cc([C@@H](N)Cc4ccc(O)cc4)nn3)CC2)n1 (some centres undefined),·,32µM,·,·,·,?
CCOc1ccc2nc(NC(=O)C34CC5CC(CC(NC(C)=O)(C5)C3)C4)sc2c1,–,–,–,–,–,16µM
Cn1c(=O)n(C)c2cc(N3CCOCC3)c(NS(=O)(=O)c3ccc(Br)cc3)cc21,–,50.1µM,·,–,·,?
CCN(CC)S(=O)(=O)c1cccc(-c2n[nH]c(=S)n2C)c1,?,–,–,17.8µM,–,?
O=[N+]([O-])c1ccc(S(=O)(=O)NCC(c2cccnc2)N2CCc3ccccc3C2)cc1 (centres undefined),–,?,–,–,–,50µM
Cc1nnc(N/N=C/c2cccc(C(F)(F)F)c2)n1N,–,?,?,–,?,–
COc1ccc2c(c1)OCc1c-2oc2cc(OC)ccc12,·,·,·,·,·,–[2.33 µM]
CCCc1nc2c(C)ccc(C)c2c(N)c1CC,?,–,–,2.8µM,–,?
CCOc1cc(/C=N/n2c(C)nnc2C)ccc1O,–,–,·,–,–,–
CCOC(=O)c1ccccc1NC(=O)N1CCN(Cc2cc(=O)n3nc(-c4ccccc4)sc3n2)CC1,–,–,·,–,·,–
Cc1ccccc1S(=O)(=O)NNC(=O)C(=O)NNc1ccccn1,–,?,-71.2,–,-81.7,–
O=C1CCc2cc(S(=O)(=O)Nc3ccc4ccccc4c3)ccc2N1,·,·,·,–,·,·
SMILES,HP1b chromo inh,BAZ2B inh,CtBP-E1A blk,JMJD2A Tudor inh,Six1-Eya2 blk,G9a block
Cc1cc2oc(=O)cc(CSc3nc(N)cc(N)n3)c2cc1C(C)C,–,31.6µM,–,–,–,–
COc1ccc(CNC(=O)c2cnc3sc(N4CCOCC4)nn3c2=O)cc1,–,–,·,–,·,–
Cc1ccccc1C(=O)N/N=C/c1ccc([N+](=O)[O-])s1,–,–,–,–,–,–[12.7 µM]
CCOC(=O)N1CCC(N2C(=O)c3ccc(C(=O)NCc4ccc(F)cc4)cc3C2=O)CC1,–,–,–,–,–,?
O=C(Nc1ccc2c(c1)OCO2)C1CCN(Cc2cc3c(cc2O)OCO3)CC1,?,–,–,?,–,31.6µM
Cc1ccc(Cl)cc1N1CCN(S(=O)(=O)c2cn(C)c(C)n2)CC1,–,–,·,56µM,·,–
FC(F)(F)c1nc2nccnc2[nH]1,·,·,–,·,–,·
O=S(=O)(NC1=NCCCCC1)c1ccccc1Cl,–,–,–,–,–,–
O=S(=O)(Nc1nc2ccccc2nc1N1CCN(c2ccccc2)CC1)c1ccc(F)cc1,–,?,–,?,–,50.1µM
CCC(Sc1nc2ccccc2c(=O)[nH]1)C(=O)Nc1ccc(C(C)=O)cc1 (centres undefined),–,–,–,–,–,·
Cn1c2cc(CO)sc2c2cnn(Cc3ccccc3F)c(=O)c21,·,·,·,–,·,·
O=C(C1=NN[C@@H]2C(=O)N(c3cccc(C(F)(F)F)c3)C(=O)[C@H]12)C(c1ccccc1)c1ccccc1,–,–,–,–,–,–
Clc1ccc2c(NNc3ccccc3Cl)ccnc2c1,–,2µM,–,?,–,3.2µM
COc1ccccc1-n1c(SCC(=O)NCc2ccc3c(c2)OCO3)nc2cc([N+](=O)[O-])ccc21,?,–,–,50µM,–,?
COc1ccccc1N1CCN(Cc2cc(=O)c(OCC(=O)NC(C)C)co2)CC1,–,–,–,?,–,–
COc1ccc(CNS(=O)(=O)c2ccc(F)c(C(=O)Nc3c(C)cc(C)cc3C)c2)cc1,–,–,·,–,·,–
COc1ccccc1/C=C/CN1CCN(c2ccccc2)CC1,?,50.1µM,–,22.4µM,?,11.2µM
COc1ccccc1-c1coc2cc(OC(=O)/C=C/c3ccccc3)ccc2c1=O,–,–,-68,–,–,–
COc1ccccc1NC(=O)C1=C(C)Nc2ncnn2C1c1cccn1C (centres undefined),–,–,·,–,·,–
Cn1c(SCc2ccccc2)nc2c1c(=O)[nH]c(=O)n2C,–,–,–,–,–,–
CSc1ccccc1C(=O)Nc1cccc([N+](=O)[O-])c1,–,?,–,–,–,?
COc1ccccc1NC(=S)Nc1cccc2cnccc12,–,–,–,–,–,25µM
NC(=O)c1cc2nc(-c3ccco3)cc(C(F)(F)F)n2n1,–,–,-80.1,–,-72.1,?
COc1ccc(NC(=O)CSc2nc(C)cc(C)c2C(=O)Nc2cccc(C)c2)cc1,–,–,·,–,·,–
Cc1ccc(C(O)c2ncc(-c3cccc4ccccc34)[nH]2)c(C)c1 (centres undefined),·,·,–,·,–,·
CC1CCN(S(=O)(=O)c2cc(C(=O)NCc3ccc(N(C)C)cc3)n(C)c2)CC1,–,35.5µM,·,56.2µM,·,10µM
COc1ccc(NC(=S)NC(NC(=O)c2cccc(C)c2)C(Cl)(Cl)Cl)c([N+](=O)[O-])c1 (centres undefined),–,?,–,–[11.4 µM],–,?
O=C(OCc1cc(=O)n2nc(-c3cccs3)sc2n1)c1ccc(F)cc1,–,–,·,–,·,–
O=C(COc1ccccc1Cl)OCc1cc(=O)n2nc(C3CCCCC3)sc2n1,–,–,·,–,·,–
COc1cccc(/C=N/Nc2nc3ccccc3n3cnnc23)c1,–,–,?,–,?,–
